PubChem BioAssay (NCI)
Compounds without any hit were thinned out: in the full panel of roughly 79,000, 15% have a hit. Active and inactive are the calls of the source. Rule as the data show it: active = growth inhibition above about 70%; inactive = the rest.

Legend:
[1] = NCI Yeast Anticancer Drug Screen. Data for the mlh1 strain (AID 171);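 also: 0% = growth of vehicle-treated control cultures of the same strain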; details: S. cerevisiae mlh1 strain growth inhibition, stronger effect = higher value
Summary of the method: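 Measured: yeast growth. Reference: vehicle-treated controls. Organism: strain with a defined alteration affecting DNA damage repair or cell cycle control, treated with compound.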

[2] = NCI Yeast Anticancer Drug Screen. Data for the mlh1 rad18 strain (AID 175); details: S. cerevisiae mlh1 rad18 strain growth inhibition, stronger effect = higher value
Summary of the method: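 Genetically defined yeast (DNA repair-deficient) exposed to compounds; growth inhibition determined relative to vehicle.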

[3] = NCI Yeast Anticancer Drug Screen. Data for the rad18 strain (AID 177); details: S. cerevisiae rad18 mutant growth inhibition, stronger effect = higher value
Summary of the method: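 Vehicle-treated cultures served as the baseline for scoring compound-induced growth inhibition in DNA-repair-mutant yeast.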

[4] = NCI Yeast Anticancer Drug Screen. Data for the rad52 strain (AID 147);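 also: 0% = growth of vehicle-treated control cultures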; details: S. cerevisiae rad52 mutant growth inhibition, stronger effect = higher value
Summary of the method: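 The repair-mutant yeast strain was incubated with compounds, then growth was read and inhibition derived relative to vehicle.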

[5] = NCI Yeast Anticancer Drug Screen. Data for the wt1 strain (AID 149);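 also: 0% = growth of vehicle-treated wt1 cultures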; details: S. cerevisiae wt1 strain (SPY 50644) growth inhibition, stronger effect = higher value
Summary of the method: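 The wt1 strain was treated with compounds, and growth was compared with vehicle-treated cultures to give inhibition.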

[6] = NCI Yeast Anticancer Drug Screen. Data for the mgt1 strain (AID 153); details: S. cerevisiae mgt1 mutant growth inhibition, stronger effect = higher value
Summary of the method: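 Vehicle-normalized growth inhibition is determined in mgt1 yeast, a strain selected for a defined alteration in DNA repair or cell cycle control.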

[7] = NCI Yeast Anticancer Drug Screen. Data for the rad50 strain (AID 155);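 also: 0% = growth of vehicle-only cultures of the same strain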; details: S. cerevisiae rad50 strain growth inhibition, stronger effect = higher value
Summary of the method: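 Cells are treated with compound, grown, and their growth is then scored against vehicle-only cultures of the same repair-deficient yeast strain.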

[8] = NCI Yeast Anticancer Drug Screen. Data for the mec2-1 strain (AID 157); details: S. cerevisiae mec2-1 strain, stronger effect = higher value
Summary of the method: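 Mutant yeast (mec2-1) grown with compound; growth inhibition relative to vehicle control reported.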

[9] = NCI Yeast Anticancer Drug Screen. Data for the rad14 strain (AID 159);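 also: 0% = growth of vehicle-treated control cultures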; details: S. cerevisiae rad14 strain growth inhibition, stronger effect = higher value
Summary of the method: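 Readout: yeast growth inhibition, referenced to vehicle-only cultures. Strain bears a defined alteration in DNA damage repair.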

[10] = NCI Yeast Anticancer Drug Screen. Data for the sgs1 mgt1 strain (AID 161);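 also: 0% = growth of cultures given vehicle only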; details: S. cerevisiae sgs1 mgt1 strain, stronger effect = higher value
Summary of the method: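 Compounds are added to genetically altered yeast, and growth is compared with cultures given vehicle alone to give percent inhibition.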

[11] = NCI Yeast Anticancer Drug Screen. Data for the cln2 rad14 strain (AID 165);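 also: 0% = growth equal to vehicle treated cultures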; details: S. cerevisiae cln2 rad14 strain, stronger effect = higher value
Summary of the method: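 Readout is yeast growth inhibition versus vehicle-treated controls, using a strain with cln2 and rad14 alterations exposed to compound.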

[12] = NCI Yeast Anticancer Drug Screen. Data for the bub3 strain (AID 167); details: S. cerevisiae bub3 mutant strain, stronger effect = higher value
Summary of the method: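 Part of a panel of yeast mutants defective in DNA damage repair or cell cycle regulation. Each strain is grown with compound, and inhibition is calculated relative to solvent-treated cultures.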

[13] = NCI Yeast Anticancer Drug Screen. Data for the wt2 strain (AID 169);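 also: 0% = growth of vehicle-treated yeast cultures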; details: S. cerevisiae wt2 strain growth inhibition, stronger effect = higher value
Summary of the method: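 Against vehicle-treated controls, the growth of yeast exposed to each compound was compared, and the inhibition was recorded.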

[14] = NCI Yeast Anticancer Drug Screen. Data for the sgs1 strain (AID 173);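 also: 0% = growth of vehicle-only control cultures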; details: S. cerevisiae sgs1 mutant, stronger effect = higher value
Summary of the method: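 Each compound was added to cultures of the altered yeast strain. Growth was recorded, and inhibition was derived by comparison with vehicle controls.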

[15] = NCI Yeast Anticancer Drug Screen. Data for the rad50EPP+ strain (AID 151);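 also: 0% = growth of vehicle-treated control cultures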; details: S. cerevisiae rad50 mutant strain, stronger effect = higher value
Summary of the method: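 Vehicle-normalised growth inhibition; rad50EPP+ yeast strain, altered in DNA damage repair, compound-treated.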

[16] = NCI Yeast Anticancer Drug Screen. Data for the CLN2oe strain (AID 163);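 also: 0% = growth of vehicle-only control cultures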; details: S. cerevisiae CLN2oe strain, stronger effect = higher value
Summary of the method: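 Compounds are applied to yeast harbouring a defined cell-cycle control change; reduced growth compared with vehicle-treated controls gives the value.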

[17] = at 5.0 µM (retest, dose inferred, filed as 0.5)
[18] = at 50.0 µM (retest, dose inferred, filed as 5.0)

Measured: growth inhibition

OC(Cc1cccc2ccccc12)CN1CCC(c2ccccc2)CC1 (centres undefined)
inactive: [1]; at 1.2 µM 31% | [1]; at 3.7 µM 38% | [1]; at 11.0 µM 48% | [2]; at 50.0 µM 69.8% | [3]; at 1.2 µM 30% | [3]; at 3.7 µM 38% | [3]; at 11.0 µM 54% | [3]; at 33.0 µM 65%
active: [1]; at 33.0 µM 84% | [1]; at 100.0 µM 98% | [2]; [17] 74% | [2]; [18] 89% | [3]; at 100.0 µM 87%

NCCOc1ccc(/C(=C(/Cl)c2ccccc2)c2ccccc2)cc1
inactive: [4]; at 1.2 µM -10% | [4]; at 3.7 µM -15% | [4]; at 11.0 µM 23% | [5]; at 1.2 µM 1% | [5]; at 3.7 µM -4% | [5]; at 11.0 µM 5% | [6]; at 1.2 µM -6% | [6]; at 3.7 µM -7% | [6]; at 11.0 µM 13% | [7]; at 1.2 µM -3% | [7]; at 3.7 µM 3% | [7]; [17] 17% | [7]; at 11.0 µM 39% | [8]; at 1.2 µM -5% | [8]; at 3.7 µM -17% | [8]; [17] 7% | [8]; at 11.0 µM 11% | [9]; at 1.2 µM -16% | [9]; at 3.7 µM -18% | [10]; [17] 7% | [11]; [17] 37% | [12]; at 1.2 µM 0% | [12]; at 3.7 µM -35% | [12]; [17] -11% | [12]; at 11.0 µM 14% | [13]; at 1.2 µM -4% | [13]; at 3.7 µM 0% | [13]; at 11.0 µM 2% | [1]; at 1.2 µM 18% | [1]; at 3.7 µM 10% | [1]; at 11.0 µM 34% | [14]; at 1.2 µM 26% | [14]; at 3.7 µM 23% | [14]; at 11.0 µM 55% | [2]; [17] -1% | [3]; at 1.2 µM 16% | [3]; at 3.7 µM 29% | [3]; at 11.0 µM 30%
active: [4]; at 33.0 µM 98% | [4]; at 100.0 µM 96% | [5]; at 33.0 µM 98% | [5]; at 100.0 µM 97% | [6]; at 33.0 µM 98% | [6]; at 100.0 µM 96% | [7]; at 33.0 µM 99% | [7]; [18] 98% | [7]; at 50.0 µM 85.5% | [7]; at 100.0 µM 96% | [8]; at 33.0 µM 98% | [8]; [18] 99% | [8]; at 50.0 µM 93.8% | [8]; at 100.0 µM 97% | [9]; at 11.0 µM 72% | [9]; at 33.0 µM 98% | [9]; at 100.0 µM 96% | [10]; [18] 98% | [10]; at 50.0 µM 92.7% | [11]; [18] 98% | [11]; at 50.0 µM 92.2% | [12]; at 33.0 µM 99% | [12]; [18] 98% | [12]; at 50.0 µM 91.8% | [12]; at 100.0 µM 96% | [13]; at 33.0 µM 98% | [13]; at 100.0 µM 97% | [1]; at 33.0 µM 99% | [1]; at 100.0 µM 97% | [14]; at 33.0 µM 99% | [14]; at 100.0 µM 97% | [2]; [18] 98% | [2]; at 50.0 µM 88.7% | [3]; at 33.0 µM 99% | [3]; at 100.0 µM 97%

O=C(O)c1cc2c(cc1S(=O)(=O)O)C1C(C3C2C2(Cl)C(Cl)=C(Cl)C3(Cl)C2(Cl)Cl)C2(Cl)C(Cl)=C(Cl)C1(Cl)C2(Cl)Cl (centres undefined)
inactive: [4]; at 1.2 µM 0% | [4]; at 3.7 µM 3% | [4]; at 11.0 µM 13% | [5]; at 1.2 µM 2% | [5]; at 3.7 µM 0% | [5]; at 11.0 µM 3% | [5]; at 33.0 µM 62% | [15]; at 1.2 µM 3% | [15]; at 3.7 µM -2% | [15]; at 11.0 µM -52% | [15]; at 33.0 µM -84% | [15]; at 100.0 µM 61% | [7]; at 1.2 µM 2% | [7]; at 3.7 µM 1% | [7]; [17] 17% | [7]; at 11.0 µM 9% | [7]; at 33.0 µM 63% | [8]; at 1.2 µM -3% | [8]; at 3.7 µM -2% | [8]; [17] 20% | [8]; at 11.0 µM 0% | [10]; [17] 37% | [16]; at 1.2 µM -4% | [16]; at 3.7 µM -5% | [16]; at 11.0 µM -11% | [16]; at 33.0 µM 51% | [11]; [17] 11% | [12]; at 1.2 µM -3% | [12]; at 3.7 µM -5% | [12]; [17] 2% | [12]; at 11.0 µM -11% | [13]; at 1.2 µM 1% | [13]; at 3.7 µM 0% | [13]; at 11.0 µM 12% | [1]; at 1.2 µM -2% | [1]; at 3.7 µM -2% | [1]; at 11.0 µM 11% | [14]; at 1.2 µM -4% | [14]; at 3.7 µM -1% | [14]; at 11.0 µM 21% | [2]; [17] 67%
active: [4]; at 33.0 µM 78% | [4]; at 100.0 µM 95% | [5]; at 100.0 µM 96% | [7]; [18] 96% | [7]; at 50.0 µM 96.2% | [7]; at 100.0 µM 90% | [8]; at 33.0 µM 85% | [8]; [18] 96% | [8]; at 50.0 µM 95.4% | [8]; at 100.0 µM 96% | [10]; [18] 97% | [10]; at 50.0 µM 94.4% | [16]; at 100.0 µM 88% | [11]; [18] 97% | [11]; at 50.0 µM 93.7% | [12]; at 33.0 µM 74% | [12]; [18] 98% | [12]; at 50.0 µM 94.8% | [12]; at 100.0 µM 94% | [13]; at 33.0 µM 90% | [13]; at 100.0 µM 96% | [1]; at 33.0 µM 95% | [1]; at 100.0 µM 97% | [14]; at 33.0 µM 92% | [14]; at 100.0 µM 96% | [2]; [18] 98% | [2]; at 50.0 µM 96.3%
